# Key:
# Assay in all cases: PBM binding z-score (relative to random genomic background probes); higher = stronger binding; sequences stand for … in GC…GCGATTGACAGCGTAGAATGAAGG
# [1] = system: FXR:RXRa (NR concentration 270 nM, RXRa partner concentration 90 nM)
# How it was run: (§1)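 Custom Agilent 4×180K protein-binding microarrays carried double-stranded probes, each with a 34-nt variable region. These regions held direct-repeat seeds, single-nucleotide variants, half-site ablations and random human genomic background sequences. Ligand-free nuclear receptor dimers were incubated on the arrays for 1 h, antibodies against each partner (one per run) detected binding, and scanned fluorescence was regression-normalized. Binding z-scores take the random background probes as reference.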
# [2] = system: LXRa:RXRa (NR concentration 270 nM, RXRa partner concentration 90 nM)
# How it was run: as §1
# [3] = system: LXRa homodimer (NR concentration 270 nM)
# How it was run: as §1
# [4] = system: LXRb:RXRa (NR concentration 270 nM, RXRa partner concentration 90 nM)
# How it was run: as §1
# [5] = system: LXRb homodimer (NR concentration 270 nM)
# How it was run: as §1
# [6] = system: PPARa:RXRa (NR concentration 270 nM, RXRa partner concentration 90 nM)
# How it was run: as §1
# [7] = system: PPARg:RXRa (NR concentration 180 nM, RXRa partner concentration 90 nM)
# How it was run: as §1
# [8] = system: PPARg:RXRa 270nM:90nM, anti-RXR (NR concentration 270 nM, RXRa partner concentration 90 nM)
# How it was run: as §1
# [9] = system: PPARg:RXRa 30nM:10nM, anti-RXR (NR concentration 30 nM, RXRa partner concentration 10 nM)
# How it was run: as §1
# [10] = system: PPARg:RXRa 90nM:30nM, anti-RXR (NR concentration 90 nM, RXRa partner concentration 30 nM)
# How it was run: as §1
Sequence,PBM binding z-score [1],PBM binding z-score [2],PBM binding z-score [3],PBM binding z-score [4],PBM binding z-score [5],PBM binding z-score [6],PBM binding z-score [7],PBM binding z-score [8],PBM binding z-score [9],PBM binding z-score [10]
CGTCGGAGGACAGAAGGTCAGAGCTGTCCGCTTT,1.32,1.68,0.0253,1.19,-1.11,1.85,-0.101,1.07,-0.708,0.0661
AGTCAAAGTTCAGGACGAGGTCACGTAAAGCACG,6.35,5.87,4.71,4.87,0.736,5.46,6.17,6.26,2.76,4.97
CGAACTAGGTCACCGGGACAGTGAAGAGGTTGGA,4.89,2.78,-0.0882,1.89,-0.502,5.58,9.04,7.34,5.02,7.12
CGTCAAAGTTCAACTAAGGTAACGTATAGCACGC,7.12,6.07,4.63,4.52,2.2,5.23,5.1,5.56,2.29,4.48
ATATGTAGGATATCGGGTCATTCAGTTTGCGCAT,1.64,1.98,0.589,2.02,0.577,3.05,2.36,2.9,1.16,2.09
CGAACTAGGTCTCCAGGACAGTGAAGAGGTTGGA,-0.128,-0.769,-0.494,-0.832,-1.01,0.539,0.908,0.999,-0.187,0.153
CGTCCAAGGTCAAAGGTCAGTAAAGAGATGACGG,8.12,6.87,3.18,6.62,2,7.32,10.8,9.28,7.89,9.37
CCTACTGGGCCAAAGGTCCTTGATTCCAATGCTC,-0.0555,-0.225,-0.404,0.0817,-0.832,3.84,8.78,8.68,8.07,8.91
GCTCGGGGGACAAGGTCAGAGCTTTGTCCGTAGA,3.46,3.46,0.143,3.96,4.29,4.25,3.61,4.54,1.72,3.56
CCTACTGGGCCATTCAGAGGACATTGATCATATG,-0.067,-0.34,0.339,-0.405,-0.12,0.0535,0.784,0.44,-0.132,-0.17
ATCTCTAGGTAAAGGTCAGTGAAAGATCGATAGA,3.48,3.55,1.74,3.42,1.54,4.32,6.77,6.29,4.39,6.41
AGTCAAAGTTCACGACGAGGTAACGTAAAGCACG,7.08,6.16,3.15,3.94,0.875,5.45,7.81,7.17,4.47,6.41
CAAACTAGGTCACAGAGGTTAAAGTCCGTGCGTA,5.89,5.17,3.01,4.28,0.562,6.05,9.43,7.64,5.91,7.56
CGTGCAAGGTCAGAGAGGTCAGTGAATGCCGAGT,6.42,5.22,3.35,4.61,0.199,5.16,3.9,4.62,1.19,3.09
TCTAGTTGGTGACGGAGGTCACACACGACGGGTA,2.59,3.03,1.85,2.9,0.435,3.65,2.52,3.45,3.36,3.36
ATCGAAAGGGCGTGAGGTGAGTATACAGAAAGGC,0.437,0.45,-0.364,0.429,-0.169,1.36,0.822,0.778,0.328,0.452
CGTCCAAGGTCACCAGGTCAGTGAAAGCGACGTG,7.52,5.47,1.42,4.08,0.282,6.01,7.61,6.88,3.48,5.87
CCAGAAAGGTGAAAGGTAACTCAGTCTGGTACGC,2.31,2.14,-0.21,2.12,-0.446,5.13,6.55,6.26,4.77,6.27
CGAACTAGCTCAAGGACAGTGAATCTCCGCACGC,0.148,-0.503,0.172,-0.398,-0.571,-0.568,0.277,-0.53,-0.374,-0.661
CGAACTAGGTCACCAGGCCAGTGAAGAGGTTGGA,4.08,2.41,-0.125,1.44,-0.76,5.2,8.64,7.15,4.02,6.44
CGGACTAGGTCAAAGGACAGTGAAAGGCGACGTA,3.87,2.49,-0.041,1.67,-0.542,4.93,10.2,8.4,8.49,9.55
AATACAGGGTCGCTAGGCCAGAGTAGGTACGAAT,0.424,0.524,-0.204,0.525,-0.053,1.37,1.05,0.765,0.105,0.482
ATATGTAGGTTAGGATCATTCAGAAAGTAGGGAA,0.633,0.786,0.139,0.95,0.084,2.83,3.9,3.07,1.22,2.31

# Reference: the supplement of paper PMC6555819
